Test results as given in PubChem BioAssay (NCI).
Compounds without any hit were thinned out: in the full panel of roughly 83,000, 20% have a hit.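 The test compound was applied at a single concentration to cells in 96-well plates for 48 hours, and percent growth was recorded.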 The source made the active and inactive calls.

What follows are compounds tested on SK-MEL-5 melanoma (assay: NCI-60 one-dose screen, 48 h (100 = growth as untreated, 0 = no growth, -100 = all killed)). Details: 10 µM unless noted.
Method: Growth inhibition of the SK-MEL-5 human tumor cell line is measured as a screen for anti-cancer activity. Cells are grown in 96 well plates and exposed to the test compound for 48 hours. Compounds are tested at a single concentration, which is 10^-5 M for most compounds. The reported endpoint is percent growth (GI% or GIPRCNT), where numbers from 0 - 100% represent growth inhibition, and numbers from -100% - 0 represent cell death. For example, a value of 40 represents 60% growth inhibition. A value of 0 means no net growth occurred over the course of the experiment. A value of -40 indicates 40% of cells at the beginning of the experiment died by the end of the experiment. A value of -100 means all cells are dead at the end of the experiment.
NCI-60 Human Tumor Cell Lines Screen was performed using the standard one-dose NCI protocol, which is described in more detail at https://dtp.cancer.gov/discovery_development/nci-60/default.htm.
Compounds with GIPRCNT values below 10 were considered active. Activity score was based on GIPRCNT using the following formula: […]
Score is 0 for GIPRCNT values of 100 or above, 50 for GIPRCNT values of 0, and 100 for GIPRCNT values of -100.
`ICCC(c1ccccc1)(c1ccccc1)c1ccccc1` was tested, and the growth was -49.5% (active). In the case of `CC(=O)c1ccccc1NC(=O)C(C)(c1ccccc1)c1ccccc1`, the growth is reported as 6.19% (active). For `O=C1c2cccc(NCCN=Cc3ccccc3O)c2C(=O)c2c(NCCN=Cc3ccccc3O)cccc21`, the growth was 52.7% (inactive). `c1ccc2c(-c3nc4ccccc4[nH]3)cccc2c1` was tested, and the growth was 20.1% (inactive). `O=C1CSC(c2ccccc2Cl)N1c1nnc(Cn2nnc3ccccc32)o1` (stereo not given) was tested, and the growth was 79.3% (inactive). For `CCOC(=O)c1sc(NC(=O)COc2ccc(/C=C3\CCc4cc(OC)ccc4C3=O)cc2)nc1C`, the growth was 96.6% (inactive). `Cc1ccc(-c2c3c(N)nc(-c4ccncc4)nc3nc3c2c(C)nn3-c2ccccc2)cc1` was tested, and the growth was 55.3% (inactive). With `COc1ccc(OC)c2c1CCC1(C2)NC(=O)NC1=O` (stereo not given) the growth was 101% (inactive). `Cc1[nH]ccc2cc3nc4ccccc4c3cc12` was tested, and the growth was 37.8% (inactive). `CCC(=O)Nc1cc2c(cc1Cl)-c1ccccc1C2` was tested, and the growth was 93.5% (inactive). For `NS(=O)(=O)c1ccc(-n2nc(-c3ccc(Br)cc3)ccc2=O)cc1`, the growth was 65.1% [100 µM] (inactive). `CN1C(=O)C(C2=NN(C=O)C(c3ccc(F)cc3)C2)C(=O)N(C)C1=O` (stereo not given) was tested, and the growth was 102% (inactive). For `CCN(CC)c1ccc(N=C2C=CC(=O)C=C2NC(C)=O)cc1`, the growth was 88.5% (inactive). In the case of `O=C(NC1CCS(=O)(=O)C1)c1ccc(C(=O)c2ccccc2)cc1` (stereo not given), the growth is reported as 110% (inactive). With `CCCCCc1c(C)[nH]c(/C=C2\N=C(c3ccc[nH]3)C=C2Oc2ccccc2)c1C` the growth was -61% [100 µM] (active). In the case of `Nc1ccc(N=Nc2ccccc2)cc1[N+](=O)[O-]`, the growth is reported as 93.1% (inactive). `c1ccc(N2c3nc4ccccc4cc3Sc3cc4ccccc4nc32)nc1` was tested, and the growth was 91.3% (inactive). In the case of `NS(=O)(=O)N(c1cc(C(F)(F)F)cc(C(F)(F)F)c1)C1CCN(Cc2ccc(C(F)(F)F)cc2)CC1`, the growth is reported as 38.2% (inactive). For `COc1cnc2c(c1)C(=O)c1c-2n(CCCN2CCCC2)c(=O)c2cc(F)ccc12`, the growth was -95.9% (active). For `CC1CN(/N=C/c2ccc([N+](=O)[O-])o2)C(=N)O1` (stereo not given), the growth was 93.4% (inactive). With `CCCCCN(CCCCC)CCCNc1c2c(nc3ccc(Cl)cc13)CCCC2` the growth was 23.4% (inactive). For `CCN(CC)CCNCC(=O)Oc1ccc(/C=C/C(=O)CC(=O)/C=C/c2ccc(OC(=O)CNCCN(CC)CC)c(OC)c2)cc1OC`, the growth was -13.7% (active). For `O=C(c1ccccc1)C(CN1CCCCC1)c1ccccc1` (stereo not given), the growth was 58.8% (inactive). With `FC(F)(F)c1ccc(-c2cnc(-c3nn[nH]n3)nc2NC2CCCCCC2)cc1` the growth was 71% [50 µM] (inactive). In the case of `CCOc1cc(CCNS(=O)(=O)c2ccc(C)cc2)c(C(C)=O)cc1OCC`, the growth is reported as 66.1% [100 µM] (inactive). With `CCC(C)C1NC(=O)C(CCNCS(=O)(=O)O)NC(=O)C(NC(=O)C(CCNCS(=O)(=O)O)NC(=O)C(NC(=O)C(CCNCS(=O)(=O)O)NC(=O)CCCCC(C)C)C(C)O)CCNC(=O)C(C(C)O)NC(=O)C(CCNCS(=O)(=O)O)NC(=O)C(CCNCS(=O)(=O)O)NC(=O)C(C(C)CC)NC1=O` (stereo not given) the growth was 4.4% (active). With `Cn1c(=O)c2[nH]c(=S)n(Cc3ccccc3)c2n(C)c1=O` the growth was 102% (inactive). For `Cc1ccc2nc(-c3ccc(N(C)C)c(Br)c3)cn2c1`, the growth was 77.9% (inactive). `COc1cc(OC)c2c(c1Cl)O[C@]1(C2=O)C(OCc2ccccc2)=CC(=O)C[C@H]1C` was tested, and the growth was -75% (active). In the case of `COc1cc(/C=N/NC(=O)c2ccc(C(F)(F)F)nc2Nc2cc(Cl)ccc2C)cc(OC)c1OC`, the growth is reported as 102% (inactive). `CO[C@H]1/C=C/O[C@@]2(C)Oc3c(C)c(O)c4c(O)c(c(/C=N/N5C(C)CN(Cc6ccc(C#N)cc6)CC5C)c(O)c4c3C2=O)NC(=O)/C(C)=C\C=C\[C@H](C)[C@H](O)[C@@H](C)[C@@H](O)[C@@H](C)[C@H](OC(C)=O)[C@@H]1C` (stereo not given in full) was tested, and the growth was 5.17% (active). In the case of `O=C1/C(=C/c2ccccc2Cl)CCc2ccccc21`, the growth is reported as 102% (inactive). For `O=C1/C(=C\c2coc3ccccc3c2=O)c2ccccc2N1c1c(Cl)cccc1Cl`, the growth was 20.3% (inactive). `Cc1cc(C)c2c(N)c3cccc(C)c3nc2n1` was tested, and the growth was -38.7% (active). With `O=c1ncc(-c2ccc(C(F)(F)F)cc2)c(NC2CCCCCC2)[nH]1` the growth was 20.9% (inactive). `COc1cc(Cl)cc(-c2nn(-c3cccc(NC(=O)c4cc(C(F)(F)F)cc(C(F)(F)F)c4)c3)cc2-c2ccncc2)c1` was tested, and the growth was 67.3% (inactive). With `CCOC(=O)C1C(=O)NC(C(=O)OCC)(C(=O)OCC)C1CC` (stereo not given) the growth was 101% (inactive). `COc1ccc2c(c1)c(CC(=O)[Se]C)c(C)n2C(=O)c1ccc(Cl)cc1` was tested, and the growth was -63.9% (active). `c1cc[n+](Cc2ccnc3ccccc23)cc1` was tested, and the growth was 107% (inactive). For `CCCCCCCCN(CCO)CCCCCCCC`, the growth was 98.5% (inactive).
